Source: PubChem (National Center for Advancing Translational Sciences (NCATS))
Shown are actives, neighbours in structure and some others; about 21% of the full set was active somewhere.
VP16 counter = Gal4-VP16 reporter inhibition counter-screen; Drosophila S2 Gal4-VP16 UAS-luciferase, luminescence, 20 h; Potency, µM (series often up to 53.6 µM), for inactives: at the highest dose activity, negative = inhibition, actives largely listed as inhibitors; actives 3.5% (n = 310,000); AID 2546;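 also: Gal4-VP16 expression switched on by copper sulfate through the metallothionein promoter; potency is read from the fitted curve at half-maximal effect; nearly all actives have a fitted effect of over 50% in size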
IL-1B inflam inh = blocks inflammasome-driven IL-1 beta release; activity change, % at 57.5 µM; AID 743279; actives 4.7% (n = 360,000); THP-1 LPS/ATP IL-1B secretion, AlphaLISA, 16 h; active compounds read low; in the data active = activity change below about -50%; inconclusive = mostly about -30% to -49%
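THP-1 cells pretreated 1 hr with compounds (up to 57.5 uM final), then stimulated with LPS (250 ng/mL final) plus ATP (1.25 mM final); secreted IL-1B measured by AlphaLISA after 16 hr, decreased signal indicating inhibition.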
ELG1 DNA repair = blocks ELG1-dependent DNA repair in HEK293T cells | Potency, µM (series often up to 46.1 µM), inactives show at the highest dose activity change, negative = inhibition, usual class: inhibitors | actives 2.3% (n = 330,000) | AID 504467 | HEK293T ELG1-luciferase reporter, luminescence, 16 h; DNA damage induced by 5-fluorouridine; also: potency is read from the fitted curve at half-maximal effect; nearly all actives have a fitted effect of over 55% in size
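5-Fluorouridine DNA damage + compound/DMSO, 2,000 cells/well, 16 h, 37 °C/5% CO2. ONE-Glo, 30 min RT, luminescence. Readout = decrease in reporter signal.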
TDP1 cell CPT = growth inhibition of DT40 Tdp1-/-;hTDP1 cells with camptothecin (screen for TDP1 inhibitors) | AID 686979 | actives 12% (n = 420,000) | Potency, µM (highest dose often 46.2 µM), for the others: top-dose activity change, negative = growth inhibition, usual class: inhibitors | chicken DT40 Tdp1-/-;hTDP1 cells + 20 nM CPT, ATP luminescence, 48 h; also: potency is read from the fitted curve at half-maximal effect; nearly all actives have a fitted effect of over 55% in size
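Chicken DT40 Tdp1-/- cells complemented with human TDP1, 400 cells/well, exposed to compounds plus 20 nM camptothecin for at least 48 h at 37 C; viability read as ATP content by CellTiter-Glo luminescence.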
DT40 TDP1 no CPT = qHTS for Inhibitors of human tyrosyl-DNA phosphodiesterase 1 (TDP1): qHTS in cells in absence of CPT; Potency, µM (titrated, usually from 46.2 µM), inactives show at the highest dose activity change, negative = growth inhibition, hits mostly inhibitors; DT40 Tdp1-/- hTDP1 cells, no CPT, ATP luminescence, 48 h; actives 15% (n = 420,000); also: potency is read from the fitted curve at half-maximal effect; nearly all actives have a fitted effect of over 55% in size
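No-CPT arm: Tdp1-/-;hTDP1 DT40 cells (400/well) plus compounds, incubated ≥48 hr at 37 °C. Readout CellTiter-Glo luminescence.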
RORgamma inh = blocks mouse ROR gamma transcriptional activity; actives 5.4% (n = 310,000); Potency, µM (series often up to 53.6 µM), for the others: at the top dose activity change, negative = inhibition, actives largely listed as inhibitors; Drosophila S2 Gal4-RORgamma UAS-luciferase reporter, 20 h; AID 2551; also: potency is read from the fitted curve at half-maximal effect; nearly all actives have a fitted effect of over 60% in size
Target sequence (P51450 whole entry, looked up, the tested form may be a part): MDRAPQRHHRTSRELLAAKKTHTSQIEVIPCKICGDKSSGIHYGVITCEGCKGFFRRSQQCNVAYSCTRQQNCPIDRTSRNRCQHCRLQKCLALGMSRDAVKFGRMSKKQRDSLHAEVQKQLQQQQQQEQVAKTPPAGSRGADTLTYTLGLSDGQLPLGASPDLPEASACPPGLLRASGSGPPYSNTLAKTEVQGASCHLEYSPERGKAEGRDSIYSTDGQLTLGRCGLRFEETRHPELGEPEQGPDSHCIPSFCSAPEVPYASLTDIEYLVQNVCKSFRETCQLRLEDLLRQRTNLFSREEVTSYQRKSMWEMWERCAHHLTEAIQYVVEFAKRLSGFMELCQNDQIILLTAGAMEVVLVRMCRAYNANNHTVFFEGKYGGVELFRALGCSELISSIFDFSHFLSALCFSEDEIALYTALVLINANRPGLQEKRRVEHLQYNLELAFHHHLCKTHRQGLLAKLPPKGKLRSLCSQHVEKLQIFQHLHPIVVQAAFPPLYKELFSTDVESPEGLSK
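ROR gamma transcriptional activity was tracked as Gal4-UAS luciferase output in stably transfected Drosophila Schneider cells, with compound added 1 hr before 700 uM copper sulfate induction and a 20 hr ambient-temperature incubation.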
Numbers without * were called inactive; ? = inconclusive; . = not tested or not shown; ! = not confirmed by another sample; [ ] = remark or other dose. Unless noted, calls follow the shape of the dose curve; as a rule, active = well fitted curve in the direction sought with a large enough effect; inconclusive = small, poorly fitted or top-dose-only effect, or another doubt; inactive = no such curve, though single readings can be large; an effect the other way counts as inactive or inconclusive. % is scaled to controls: 0 for no effect and ±100 for the full control effect.

SMILES	VP16 counter	IL-1B inflam inh	ELG1 DNA repair	TDP1 cell CPT	DT40 TDP1 no CPT	RORgamma inh
COc1ccc(-n2c(C)nc3c(cnn3-c3ccc(C)c(C)c3)c2=O)cc1	5.3%	-7.3	0.2%	23.1µM*	14.6µM*	66.6%
CCC(=O)c1ccc(Oc2nc3c(c(=O)n(C)c(=O)n3C)n2CC)cc1	-1.7%	17.7	14.6µM*	?	?	15.8%
Cc1ccc(S(=O)(=O)NC2=C(N3CCN(c4ccccc4F)CC3)C(=O)c3ccccc3C2=O)cc1	-9.2%	-64.0*!	-2.4%	23.1µM*	?	10.7%
O=C(NCc1ccccn1)c1nnc(Cc2ccc(Cl)cc2)o1	2.4%	-5.0	2.7%	-16.7%	-7.0%	20.4%
CCS(=O)(=O)N1CCC(C(=O)NCCc2ccccc2)CC1	7.2%	5.0	8.3%	1.2%	-4.5%	6.4%
COc1ccccc1-c1cc(SC)c(C#N)c(=O)o1	?	?	?	3.66µM*	5.8µM*	?
O=C(c1ccco1)N1CCN(C(=O)c2cnn(-c3cccc(F)c3)c2C2CCNCC2)CC1	-6.3%	6.7	30.1%	-7.6%	22.8%	2.3%
COc1cccc(/C=C/c2nc(C#N)c(N3CCC(C(N)=O)CC3)o2)c1	.	.	.	-24.8%	-29.9%	.
Fc1cccc(Cc2c(C3CCCCC3)nc3c4ccccc4ccn23)c1	.	0.0	.	23.1µM*	13µM*	.
COc1ccc(CCN(Cc2nc3ccccc3c(=O)[nH]2)C(=O)c2ccco2)cc1OC	-7.0%	8.9	?	-6.9%	-12.3%	0.0%
COC(=O)c1ccc(Oc2nc3c(c(=O)n(C)c(=O)n3C)n2CCC(C)C)cc1	-3.2%	2.1	12.5%	?	23.1µM*	-6.9%
Cc1ccc(S(=O)(=O)c2c(N)n(CCCO)c3nc4ccccc4nc23)cc1	1.9%	-13.2	-9.6%	11.7%	-18.6%	26.1%
Cc1ccc(NC(=O)Nc2nc3c(s2)CCCCCC3)cc1C	.	.	.	13µM*	13µM*	.
Fc1ccc(COc2cccc(CNCc3ccncc3)c2)cc1	?	-11.4	?	?	8.2µM*	?
OC[C@H]1O[C@@](CO)(O[C@H]2O[C@H](CO)[C@@H](O)[C@H](O)[C@H]2O)[C@@H](O)[C@@H]1O	-3.4%	.	.	6.0%	0.0%	25.0%
O=C(Nc1cccc(S(=O)(=O)N2CCCCC2)c1)c1ccc2ncsc2c1	-29.9%	-25.7	?	?	?	13.8%
Cc1ccc(N(CC(=O)NC2CCCC2)C(=O)CNC(=O)c2cccs2)cc1F	-0.3%	-0.1	14.0%	2.2%	-3.2%	-5.3%
Cc1ccc(OCC(=O)Nc2ccc3nc(SCC(=O)N4CCCC4)sc3c2)cc1	.	.	.	?	20.6µM*	.
Cc1cc(C)n2c(Nc3ccc4c(c3)OCCO4)c(-c3ccccc3)nc2n1	-2.4%	-15.1	?	?	?	-4.0%
CC1SC(c2ccc(F)cc2)N(CCc2ccccc2)C1=O (stereo not drawn)	4.5%	-5.0	-21.6%	0.5%	23.1µM*	-2.1%
CCCCCCSc1cc(-c2nc3cc(C)ccn3c2NCCCC)ccc1OC	.	-87.2*	?	13µM*	16.4µM*	.
CCCCOC(=O)c1ccc(NC(=O)c2ccc3c(c2)CCN3S(=O)(=O)c2ccccc2)cc1	.	.	.	5.8µM*	7.31µM*	.
O=C(CN1CCc2ccccc2C1)Nc1ccc(F)cc1	-6.2%	0.0	2.2%	-9.7%	5.8%	-0.5%
COc1ccc(F)c(CN2CCN(CCc3ccccc3)C(CCO)C2)c1 (stereo not drawn)	2.0%	-1.9	?	-12.5%	-14.2%	22.5%[1.91 µM]
Cc1ccc(-c2noc(CN(C(=O)CCCCCN3C(=O)c4ccccc4C3=O)C(C)C)n2)cc1	-14.0%	-15.4	18.4µM*	?	?	48.3%
SMILES	VP16 counter	IL-1B inflam inh	ELG1 DNA repair	TDP1 cell CPT	DT40 TDP1 no CPT	RORgamma inh
Cc1c(Cc2ccccc2)c(=O)oc2cc(OCC(=O)NCc3ccccn3)ccc12	-10.3%	-51.6*	?	?	-17.0%	37.8%
CCC(C)NC(=O)c1ccc2c(Cl)c3c(nc2c1)CCC3 (stereo not drawn)	-6.0%	?	?	-16.5%	-18.0%	12.9%
Fc1ccc(Br)cc1C1C=C(c2cccnc2)Nc2ncnn21 (stereo not drawn)	-2.1%	28.7	-22.2%	16.4µM*	16.4µM*	-1.2%
Cc1cccc(NC(=O)CSc2nc3ccc(NC(=O)COc4ccccc4C)cc3s2)c1	.	.	.	14.6µM*	16.4µM*	.
O=C(NNc1nc2ccc(Cl)cc2s1)c1cc(-c2cccs2)nc2ccccc12	?	174.3	?	2.59µM*	5.17µM*	1.12µM*
C=C(C(=O)OC)C(NC(=O)OC)c1ccccc1 (stereo not drawn)	-4.6%	.	.	.	.	-20.8%
Cc1cc(C)cc(NC(=O)CCn2cnc3ccccc3c2=O)c1	.	.	.	-6.9%	-3.9%	.
CCOc1ccccc1-c1noc(CSc2nnc(-c3ccccc3)n2-c2cccc(C)c2)n1	.	.	.	?	20.6µM*	.
CCOc1ccc(C(=O)CCN2CCCCCC2)cc1	5.62µM*	?	-4.6%	3.66µM*	2.91µM*	4.47µM*
COc1ccc(S(=O)(=O)N2CCCCCC2)cc1C(=O)N(C)CC(=O)Nc1ccccc1C(F)(F)F	.	-19.1	-19.3%	?	?	.
COc1cc2ccc(CC(N)=O)cc2cc1OC	.	-27.0	.	8.3%	6.0%	.
CCCN1Cc2cccc(C(=O)NCc3ccc(C)cc3)c2C1=O	-16.9%	-12.6	-26.7%	?	17.4%	26.6%
CCOc1cccc(OCCn2cnc3ccccc3c2=O)c1	13.1%	16.9	?	15.5%	-1.2%	43.8%
CC(C)Cn1cc(NC(=O)NCc2cccc(Cl)c2)c2ccccc2c1=O	.	.	.	25.9µM*	?	.
CCC(=O)NC(=S)Nc1ccc(NC(=O)c2ccc(C)c([N+](=O)[O-])c2)cc1	5.3%	0.4	?	?	8.2µM*	-25.7%
